Measured values as given in PubChem BioAssay AID1347426 (Functional Genomics Laboratory (NCATS/FGL), 2020).
Hit rate of the full screen: of about 31,000 sequences, about 1,400 (4.5%) were called active. Shown is part of a subset that was picked to be rich in actives. A number with no mark means an inactive call.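 How the source made its calls: active means median seed-adjusted z-score above 1 or below -1; inactive means the rest.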

experiment: Novel Modifiers of Survival Motor Neuron (SMN) Protein: Gene Identification via Genome-wide siRNA Screen; conditions: HEK293T SMN2-luciferase reporter, siRNA knockdown, 72 h; actives lie on both sides;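 further: luminescence tracks full-length SMN protein made from the SMN2 reporter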
Outline: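 Luciferase signal, proportional to full-length SMN made from an SMN2 cDNA reporter in stable HEK293T cells, was read 72 h after siRNA reverse transfection. Values were expressed as MAD scores after non-targeting-control normalization and log10 conversion; seed analysis flagged off-targets.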

Row | Sequence | median seed-adjusted z-score
1 | ACAUCUCACGGAUCCUUAATT against PAX4 | 0.0811
2 | CUACCACGCAGUCAACCUUTT against LTB4R2 | -0.26
3 | GUGCAUGCAGGAGAAGUCATT against GATA2 | 0.623
4 | AGCUCCCUGCCUUUAAUAATT against CHPF | 0.248
5 | GAAUCGGCGAUGUACUAGATT against NT5C3 | -0.456
6 | GGGAUCAACUUAGAAGAGATT against POU6F1 | 0.978
7 | GCUACUAACAUUACUCCAATT against FOLH1 | 0.148
8 | GGUCCUAAGUUUGAAGUCATT against FRMPD2 | -0.329
9 | GCGACUUCAUGAUAGCAUATT against CAMK2D | 0.0676
10 | GCAACUCCAAUGUCAGUGATT against TAF9B | -0.0247
11 | GCCUUGCUGUUAAAGGGCATT against PARP2 | -0.366
12 | CGGGAAGAAUCAAAGUCGATT against KRT23 | -0.0696
13 | GCCCAGUUGCUUAACGAAUTT against ACVR2A | -0.22
14 | AAAGCGCAAUUGGUGGUAATT against DYNLT1 | 0.764
15 | CCAGAUCAGUCCUAGCUUATT against GLIS3 | -0.00906
16 | GUGCUAAUCUCAAUACCGATT against ZRANB1 | -0.347
17 | GUCAUUUCUUUACCCAAGATT against NUDT5 | 0.228
18 | CGAGUUACUUUUCAGCUAATT against MYH4 | -1.8 (active)
19 | GCACUGUGCUUAAGCUGGATT against PKN1 | -0.753
20 | CCACCUUGCAGAAAACCGATT against ITPR3 | -1.28 (active)
21 | GGAGAUACCAGGAACCCAATT against SLC7A13 | 0.121
22 | CUGUAAGAUUAAAUCCCAATT against TMTC4 | -1.16 (active)
23 | GGAGCACAGAAUACCGGAATT against C3orf64 | 0.0771

Row | Sequence | median seed-adjusted z-score
24 | GGAGAUUGUUUCACGGAAATT against TBC1D23 | 0.0932
25 | GUAUCCAUGUGCAUUUUAATT against NT5E | 0.199
26 | CACUAGUUUUGUUAGCGAATT against ATP13A4 | -1.09 (active)
27 | CACUUUAGAUGAUAUCAGATT against PPP3CA | 0.74
28 | CAGGUAUUGUGGAAAGUAUTT against ADH4 | -0.0991
29 | GCAGCGUAGUUUUUGCGGATT against DOCK2 | 0.151
30 | GCGGAAAGGUGGACUUUGATT against CABP2 | 0.323
31 | GGAGAAAACCUUCGAGCAGTT against NKX6-2 | 0.101
32 | AGAAUACGAUGACCACCAATT against RING1 | 0.685
33 | GGAUAACACUAAGUUUAGATT against SFRS1 | -1.66 (active)
34 | CAUCCAGUCUGUAUACGAATT against ACLY | 0.478
35 | CAGGAUCUACGAUAAGGUATT against ACSL5 | 0.109
36 | CCAGGUCUCGAAAACCAAATT against EN2 | 0.319
37 | GGACCUUGGAUUAUCUGAATT against YME1L1 | 0.131
38 | GGGUGGACGUGGAUACUUATT against NFE2L1 | 0.689
39 | GCAAGGCAAUGCAAACGAATT against DDX43 | -0.452
40 | GGACCAAGAUGAUCAGAAATT against SAFB | -0.954
41 | GCCUUUGACCUGUCAGUGUTT against ASMT | -0.322
42 | GAGUCGGAGUCGAAGUAGATT against NKTR | -1.1 (active)
43 | GGGACACGCUAAAAGGAGATT against GNB4 | 0.015
44 | CCACAAGAGUUCGAACUCATT against ZFX | -0.581
45 | GGUUCUAACUUCGAAAAAUTT against DNAJC8 | -1.62 (active)
46 | AGCUCAAGAAGUACACCAATT against CHST12 | 0

Row | Sequence | median seed-adjusted z-score
47 | GAAUAUGCAUUGCUAACCATT against SV2C | 0.183
48 | GGAUCAGUUUGACAGUUUUTT against RNPEP | -0.236
49 | GGUGUAAAAGUGAUUAUAATT against LCLAT1 | 0
50 | GUCACAAGAUGGUCAAAAATT against CTNND2 | -0.0491
51 | GGAAUGAUACCAUACCGAATT against NUP93 | 1.01 (active)
52 | GUAGGAUUGUUUAGUGUAATT against CACNA1D | -0.0856
53 | GAAACAUCAUUUUUGCGAATT against THBS4 | -0.28
54 | GAGCUGAAGUCCUUAGAUATT against EIF2B3 | -0.271
55 | GCAUGCCCAUGAACAAAAATT against B3GNT1 | 0.0931
56 | GGAGGAACUCGAAUCAUUUTT against EIF4EBP2 | 0.517
57 | CUAAAGGUCUUGUUACAUUTT against ASNS | -1.1 (active)
58 | CCAUCGUUCUGGGAAUUCUTT against CD6 | -0.33
59 | CACUUGCACAGAUACCCUUTT against COLEC12 | -1.04 (active)
60 | GCAAGACCUAUGAAACGAUTT against CADPS | 0.551
61 | CAAGGGUUUUCUUACAAUATT against GNA13 | 0
62 | CUAGAGUCGCUGUUGAAGATT against DRAP1 | 1.08 (active)
63 | CGAAGUUCACUAUCGAACATT against DNAH11 | 0.104
64 | GGCGAGAAGAGCAACGUAATT against DDX46 | -1.24 (active)
65 | GCAUUACAGUACUUACGUATT against BTAF1 | -1.19 (active)
66 | CGACUACAUGUUCAAGAUUTT against RAB3A | -0.0787
67 | GACUAUUCCCUGCACCACATT against ABHD9 | 0.486
68 | CCCGGAGAAUUCUCAAUGATT against NENF | -0.778
69 | GGCUGUACUUCGUCAUGGATT against PRKCA | -0.249
